VDR inh = inhibitors of human vitamin D receptor | VDR-SRC2-3 peptide fluorescence polarization, 2 h | P11473 | actives 0.93% (n = 400,000) | Potency, µM, for the others: max response, negative = inhibition, hits mostly inhibitors; note: % is set by controls: 0 for no effect and ±100 for the full control effect
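The screen uses fluorescence polarization to detect compounds that interfere with recruitment of the SRC2-3 coactivator peptide to VDR; plates are read after 2 h at room temperature.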
PLK1 PBD inh = blocks phosphopeptide binding to human PLK1 polo-box domain; actives 2.8% (n = 360,000); Plk1 PBD binding of FITC phosphopeptide, fluorescence polarization; P53350; Potency, µM, without a hit: max response, negative = inhibition, most hits filed as inhibitors; note: series mostly up to about 57 µM; % is set by controls: 0 for no effect and ±100 for the full control effect; nearly all actives have a fitted effect of over 65% in size
GCN5L2 inh = inhibitors of human GCN5L2 histone acetyltransferase. GCN5L2 HAT assay, ThioGlo1 CoA-SH fluorescence. Q92830. actives 0.21% (n = 390,000). Potency, µM (doses to about 58.9 µM), without a hit: at the highest dose activity change, negative = inhibition, actives largely listed as inhibitors; note: % is set by controls: 0 for no effect and ±100 for the full control effect
Target sequence (Q92830 whole entry, looked up): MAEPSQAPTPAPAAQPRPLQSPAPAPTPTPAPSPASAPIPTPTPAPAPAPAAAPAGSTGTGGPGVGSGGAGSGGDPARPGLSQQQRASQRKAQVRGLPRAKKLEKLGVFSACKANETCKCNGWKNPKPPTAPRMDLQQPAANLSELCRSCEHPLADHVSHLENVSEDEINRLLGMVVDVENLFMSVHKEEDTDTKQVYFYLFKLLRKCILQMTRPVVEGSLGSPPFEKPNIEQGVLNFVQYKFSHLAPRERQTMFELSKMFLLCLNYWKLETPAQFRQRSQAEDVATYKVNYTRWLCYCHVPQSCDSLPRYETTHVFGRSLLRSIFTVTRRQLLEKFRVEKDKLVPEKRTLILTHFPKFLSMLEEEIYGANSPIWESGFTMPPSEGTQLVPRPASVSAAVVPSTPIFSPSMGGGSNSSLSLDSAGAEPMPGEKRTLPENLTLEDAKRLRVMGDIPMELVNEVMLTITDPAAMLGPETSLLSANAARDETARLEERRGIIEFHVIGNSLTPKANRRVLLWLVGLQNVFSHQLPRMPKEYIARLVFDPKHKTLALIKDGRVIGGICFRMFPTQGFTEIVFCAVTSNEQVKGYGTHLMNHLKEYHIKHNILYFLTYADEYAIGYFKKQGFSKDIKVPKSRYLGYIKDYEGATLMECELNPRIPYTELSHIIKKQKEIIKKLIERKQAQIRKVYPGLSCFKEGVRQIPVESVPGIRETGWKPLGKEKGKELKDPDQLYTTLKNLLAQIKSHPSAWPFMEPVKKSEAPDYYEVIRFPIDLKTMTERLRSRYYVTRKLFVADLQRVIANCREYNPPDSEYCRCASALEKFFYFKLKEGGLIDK
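Free CoA generated was detected with ThioGlo1 (50uM) fluorescence at Ex340nm/Em540nm, read immediately and after 20 min at room temperature. Enzyme, 20 nM in HEPES pH 7.5 buffer, saw compounds 15 min before adding 75uM H3(1-25) peptide and 70uM acetyl-CoA.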
USP1 inh = USP1/UAF1 (human) deubiquitinase inhibition. O94782. recombinant USP1/UAF1, Ub-Rhodamine cleavage fluorescence. Potency, µM (doses to about 57.1 µM), for the others: at the highest dose activity change, negative = inhibition, most hits filed as inhibitors. actives 0.23% (n = 390,000); note: % is set by controls: 0 for no effect and ±100 for the full control effect; nearly all actives have a fitted effect of over 60% in size
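1 nM enzyme complex + cpd, 15 min RT; start with Ub-Rho 150nM final; kinetic fluorescence ex 480/em 540, 6 reads q60 s. Buffer 50mM HEPES pH 7.8, 0.5mM EDTA, 0.1 mg/ml BSA, 1mM TCEP, 0.01% Tween-20.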
TSG101-PTAP inh = blocks PTAP/TSG101 interaction to inhibit HIV-1 budding; Q99816; Fluorescence polarization, FITC-PTAP peptide / Tsg101 binding; Potency, µM (series often up to 115 µM), inactives show top-dose activity change, negative = inhibition, most hits filed as inhibitors; 340,000 tested, under 10 active; active = well fitted inhibition curve with a large enough effect in the main read-out, with a control signal flat, not every such curve was filed as active; inconclusive = small, poorly fitted or top-dose-only effect, or effect the other way, or a change in a side signal; inactive = no such curve, though single readings can be large or run the other way; note: % of control where 0% means no effect
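Fluorescence anisotropy tracks displacement of a FITC-tagged PTAP peptide (50 nM) from the Tsg101 binding domain (10 uM), following a 20 min room-temperature incubation at pH 7.5.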
The depositor's hits bear a star; ? = inconclusive; / = not tested or not shown. This is a sample that favours compounds with a hit; in the whole collection about 3% have one here. Unless noted, calls come from the whole dose curve; as a rule, active = well fitted curve in the direction sought with a large enough effect; inconclusive = small, poorly fitted or top-dose-only effect, or another doubt; inactive = no such curve, though single readings can be large; an effect the other way counts as inactive or inconclusive. Potency is the fitted concentration of half-maximal effect.

SMILES | VDR inh | PLK1 PBD inh | GCN5L2 inh | USP1 inh | TSG101-PTAP inh
CCCCCSc1nc2sc3c(c2c(=O)n1-c1ccc(OC)cc1)CCN(C(C)=O)C3 | -16% | / | ? | ? | /
COc1ccc([N+](=O)[O-])cc1NC(=O)CSCc1cc(C)cc(C)c1 | -24% | 30µM* | -5% | -10% | -1%
COc1cccc(NC(=O)Cn2c(=O)c3cccn3c3ccc(F)cc32)c1 | 19% | / | -8% | 1% | /
CCOC(=O)CNC(=O)CCc1nnc2ccc(N3CCC(C)CC3)nn12 | ? | 24µM* | ? | -7% | 3%
CN(C)c1cccc(C(=O)NCc2ccc(Cl)cc2)c1 | -11% | 19µM* | -2% | -14% | 1%
CCn1nc(C(=O)Nc2ccc3c(c2)OCCO3)c2ccccc2c1=O | / | -6% | / | -15% | /
COc1cccc(-c2nnc(-c3ccc(C)o3)o2)c1 | -1% | -3% | -11% | -17% | -5%
Cc1ccc(C(=O)Nc2ccccn2)cc1S(=O)(=O)N1CCOCC1 | 3% | -6% | 2% | -18% | -1%
COc1ccc(/C=C/C(=O)NCCN2CCOCC2)cc1OC | -26% | 17µM* | -12% | -9% | 2%
Cc1cnc(C2OCCO2)c2cccc(N)c12 | / | -13% | / | ? | /
N#CCCCN1C(=O)C(=C(C#N)C#N)c2ccccc21 | ? | 5.3µM* | 12% | -7% | -4%
CC1(C)OC(=O)C2(Cc3cc([N+](=O)[O-])ccc3N3CCCCCC32)C(=O)O1 (stereo unspecified) | -7% | / | / | / | /
COc1ccc(S(=O)(=O)n2[nH]c(=O)c(CCO)c2C)c([N+](=O)[O-])c1 | -14% | 13µM* | -13% | -7% | -1%
CCOC(=O)c1ccc(NC(=O)c2c(NCc3cccs3)sc3c2CCCCC3)cc1 | ? | / | 22µM* | ? | /
O=C(N/N=C/c1ccc(Cl)cc1Cl)c1ccncc1 | 9% | -9% | -9% | -21% | -4%
CC1Sc2ccc(S(=O)(=O)CCC(=O)N3CCc4ccccc43)cc2NC1=O (stereo unspecified) | -19% | 30µM* | -4% | -23% | -9%
Cc1noc(NS(=O)(=O)c2ccc(N/C=C\C(=O)c3ccc(Br)cc3)cc2)c1C | -13% | 27µM* | -23% | -28% | -10%
Cc1ccc(-n2nc(C)c3c(C)cc(=O)n(CC(=O)NCc4ccc(OC(C)C)cc4)c32)cc1 | 4% | / | -5% | 7% | /
Nc1nnc(COc2cccc(C(F)(F)F)c2)s1 | 2% | -26% | -8% | -11% | -2%
CN(C)c1ccc2c(O)cc(=O)n(C)c2c1 | 32µM* | -28% | -13% | -16% | -4%
Cc1cc(C)cc(NC(=O)c2cc(CN3CCCC3)on2)c1 | 8% | / | 2% | -10% | /
COc1ccc(C(=S)N2CCN(C)CC2)cc1 | -1% | 27µM* | -16% | -15% | -5%
O=C(/C=C/c1ccc(OC2CSC2)cc1)c1ccccc1 | ? | 27µM* | -16% | -9% | -5%
CN(Cc1nccs1)C(=O)CC1C(=O)NCCN1Cc1ccc(-c2ccccc2)cc1 (stereo unspecified) | -15% | 27µM* | -6% | -24% | -4%
O=C(COC(=O)c1ccc(F)c(S(=O)(=O)N2CCOCC2)c1)c1ccc(Cl)cc1 | 75% | -6% | -12% | -2% | -1%
SMILES | VDR inh | PLK1 PBD inh | GCN5L2 inh | USP1 inh | TSG101-PTAP inh
O=c1c2ccccc2nc(N/N=C/c2ccc(O)cc2)n1O | 0% | ? | -7% | -15% | -1%
CCOC(=O)C1=C(C)NC(=O)/C1=C\N(C)C | -7% | -17% | -2% | ? | 3%
CCCCn1c(=O)c2ccccc2n2c(=S)[nH]nc12 | 7% | 27µM* | -9% | -19% | -3%
O=C1OC(c2ccccc2)(c2cc(Br)c(O)c(Br)c2)c2ccccc21 (stereo unspecified) | -18% | 24µM* | / | -10% | -7%
CCCN(CC(=O)Nc1ccccc1OC)C(=O)Cc1ccc2c(c1)CCC2 | ? | 21µM* | -2% | -22% | -6%
COc1cc(/C=C2/C(=N)N3C(=NC2=O)SN=C3S(C)(=O)=O)ccc1OS(=O)(=O)c1ccc(C)cc1 | ? | 27µM* | ? | -22% | -5%
CCCCCn1c(CCNC(=O)c2cccc(C)c2)nc2ccccc21 | -16% | / | -3% | ? | /
Cn1cnc2cc(NC(=O)c3ccco3)ccc21 | 3% | -4% | 1% | -8% | -5%
CCn1c2ccccc2c2cc(NC(=O)c3ccc(Br)o3)ccc21 | 50µM* | ? | -9% | -12% | -2%
Oc1ccc(C2=NN(c3ccccc3)C(c3ccc(F)cc3)C2)cc1 (stereo unspecified) | 7% | 1% | -11% | -21% | 2%
Cc1[nH]n(-c2ccc(Cl)cc2)c(=O)c1N=Nc1cccnc1 | 19% | 1% | 3% | -20% | -6%
Cc1ccc(/C=C2/CNC/C(=C\c3ccc(C)cc3)C2=O)cc1 | 2µM* | / | -4% | / | /
CC(=O)NC(C)(c1ccccc1)c1nc(-c2cccc3cccnc23)cs1 (stereo unspecified) | / | -3% | / | / | /
Cc1ccc(S(=O)(=O)Nc2c(O)ccc3ccccc23)cc1 | 32µM* | 6.7µM* | / | -13% | 0%
CC(C)c1nnc(NC(=O)CS(=O)(=O)Cc2ccccc2)s1 | -5% | 27µM* | 0% | -18% | -6%
CCOc1ccc(C(=O)NCCSc2c(C)[nH]c3ccccc23)cc1OCC | 5% | / | -3% | -8% | /
NS(=O)(=O)Oc1ccccc1 | -9% | -11% | -2% | -13% | -3%
COc1ccc(-c2csc(C(O)c3ccc(F)cc3)n2)cc1OC (stereo unspecified) | / | -9% | / | / | /
Cc1ccc(C)c(OCC(=O)Nc2ccccc2C(=O)NC2CC2)c1 | 89µM* | 3% | -4% | -25% | 0%
COC(=O)/C=C/c1ccc2c(c1)S(=O)(=O)N(Cc1ccc(OC)cc1)[C@H]2CC(=O)OC | -4% | 0% | / | -32% | -2%
O=C(Nc1ccccc1)NC1(C(=O)NCCCN2CCOCC2)CCCCC1 | 9% | 0% | -1% | -7% | -3%
COC(=O)c1c(NC(=O)C(C)Oc2ccc(Cl)cc2Cl)sc2c1CCCC2 (stereo unspecified) | ? | / | 1% | -16% | /
C/C(O)=C(/C=NCC(=O)O)C(=O)Nc1nccs1 | 14% | 1% | -7% | ? | -3%
Cc1oc(-c2ccccc2)nc1C(=O)N1CCN(c2ccc(F)cc2)CC1 | ? | 30µM* | -23% | -20% | 2%
Oc1ccccc1C(=S)N1CCCC1 | ? | ? | -15% | -17% | -5%

High-throughput results: PubChem BioAssay, National Center for Advancing Translational Sciences (NCATS)
